Bioassay records as filed in PubChem.
This is a sample that favours compounds with a hit; in the whole collection about 21% have one here.
SARS PLP yeast = qHTS of Yeast-based Assay for SARS-CoV PLP; S. cerevisiae expressing SARS-CoV PLpro, growth rescue; Potency, µM (titrated, usually from 32.9 µM), for inactives: at the highest dose activity, positive = growth rescue, usual class: activators; 330,000 tested, 0.19% active; AID 485353, 2010; note: potency is the fitted concentration of half-maximal effect; 0% is about no effect; nearly all actives have a fitted effect of over 55% in size
Pf growth 48h = Primary qHTS for delayed death inhibitors of the malarial parasite plastid, 48 hour incubation | 310,000 tested, 5.9% active | Potency, µM (doses to about 28.7 µM), for inactives: top-dose activity change, negative = inhibition, usual class: inhibitors | AID 504832, 2011 | P. falciparum luciferase growth in erythrocytes, 48 h; active = well fitted inhibition curve with a large enough effect; inconclusive = small, poorly fitted or top-dose-only effect, or another doubt; inactive = no such curve, though single readings can be large or run the other way; note: potency is the fitted concentration of half-maximal effect; % is set by controls: 0 for no effect and ±100 for the full control effect
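Erythrocytes infected with P. falciparum carrying an integrated firefly luciferase reporter (2% hematocrit, 0.1% parasitemia final) were exposed to compounds in RPMI 1640 with 0.5% Albumax at 37 C, 5% CO2. Growth inhibition was scored as reduced luminescence.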
CHX counter = Cycloheximide Counterscreen for Small Molecule Inhibitors of Shiga Toxin; cell reporter, cycloheximide protein synthesis inhibition counterscreen; max response, %; 300,000 tested, 12% active; in the data active = max response mostly above about 13%, no sharp cut-off; inactive = mostly below about 14%; note: read at 38.3 µM for the half of the compounds with a filed dose; 0% is about no effect
NS1 function inh = qHTS Assay for Inhibitors of Influenza NS1 Protein Function | Potency, µM (top dose mostly 46.1 µM), without a hit: top-dose activity, positive = more growth | AID 2326, 2010 | 270,000 tested, 0.4% active; note: potency is the fitted concentration of half-maximal effect; actives are rising curves; nearly all actives have a fitted effect of over 50% in size
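OD600 was taken as the measure of yeast growth restored by compound in an NS1-expressing S. cerevisiae strain. Cells had been washed out of glucose medium and diluted 1:100 into galactose -URA medium, pH 6.0.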
Shiga toxin inh = A qHTS for Small Molecule Inhibitors of Shiga Toxin; 290,000 tested, 9.2% active; inhibition, % at 38.7 µM; AID 2315, 2010; Vero cells, Shiga toxin protein synthesis inhibition reporter; in the data active = inhibition mostly above about 28%, no sharp cut-off; inactive = mostly below about 43%; note: 0% is about no effect
Pf growth 96h = Primary qHTS for delayed death inhibitors of the malarial parasite plastid, 96 hour incubation | P. falciparum luciferase reporter growth, 96 h | 320,000 tested, 6.9% active | AID 504834, 2011 | Potency, µM (series often up to 28.7 µM), without a hit: at the highest dose activity change, negative = inhibition, actives largely listed as inhibitors; active = well fitted inhibition curve with a large enough effect; inconclusive = small, poorly fitted or top-dose-only effect, or another doubt; inactive = no such curve, though single readings can be large or run the other way; note: potency is the fitted concentration of half-maximal effect; % is set by controls: 0 for no effect and ±100 for the full control effect
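Delayed-death screen, second-generation endpoint: infected erythrocytes, 2% hematocrit, 0.05% parasitemia final; 96 hours at 37 C, 5% CO2; luciferase detection reagent; luminescence decrease equals reduced growth.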
Starred values were filed as active, the others as inactive; i = inactive; ? = inconclusive; . = not tested or not shown; + = active, no number. Unless noted, calls come from the whole dose curve.

SMILES	SARS PLP yeast	Pf growth 48h	CHX counter	NS1 function inh	Shiga toxin inh	Pf growth 96h
NS(=O)(=O)Nc1ccccc1Br	.	.	-6	.	4	.
O=C(O)C1CC(=O)N(CCc2c[nH]c3ccccc23)C1 (stereo not given)	-3%	19%	-3	-8%	-6	0%
COc1ccc(-c2nc(C)c(C(C)=O)n2O)cc1	-9%	10%	15	-13%	1	4.7µM*
O=C(c1ccco1)N1CCN(c2ncnc3c2oc2ccccc23)CC1	-12%	57%	41*	-12%	63*	.
CC(C)(C)c1cc(C(=O)N/N=C/c2cc3c(cc2Br)OCO3)n[nH]1	1%	?	8	1%	11	?
CCOC(=O)Nc1nc2ccccc2s1	6%	227%	31*	-19%	66*	.
COc1ccc(C(CC(=O)c2ccccc2)S(=O)(=O)c2ccc(C)cc2)cc1 (stereo not given)	0%	161%	34*	-27%	33*	161%
CCNC(=S)NNC(=O)c1cc(C2CC2)nc2ccccc12	6%	?	-3	28%	11	-15%
Cc1ccc(C)c(S(=O)(=O)N2CCN(C(=O)c3cc(-c4cccs4)nn3-c3ccccc3)CC2)c1	1%	7.4µM*	.	.	.	13µM*
COC(=O)c1c(C)[nH]c(O)c1C=Nc1ccc(Oc2ccccc2)cc1	0%	48%	13	.	40	16%
COc1ccc(NC(=O)C2Cc3cccc(OC)c3O/C2=N\O)cc1 (stereo not given)	0%	-15%	-2	0%	2	0%
c1ccc2c(c1)oc1c(N3CCOCC3)ncnc12	-2%	45%	9.8*	-9%	3	?
C=C(C(=O)c1ccccc1)C(c1ccccc1)C(C)C(=O)c1ccccc1 (stereo not given)	-3%	?	7	-1%	-5	12µM*
O=CCCCC=O	.	15µM*	.	.	.	12µM*
COC(=O)c1cc(Nc2cc(C)c3c(O)cccc3n2)cc(C(=O)OC)c1	3%	9.3µM*	16*	10%	57	?
CCC(=O)OCC(=O)c1cc(C)n(-c2ccc(Br)cc2)c1C	-12%	-15%	-1	.	8	-11%
CCCCc1nc2ccccc2c(NC(=O)CNC(C)(C)C)c1CCC	.	-23%	-2	-15%	-16	-25%
Cc1ccc2cc3cc(C(=O)N4CC(C)CC(C)C4)oc3nc2c1 (stereo not given)	-11%	?	27*	-66%	41*	.
CC(C)CN(c1ccccc1)S(=O)(=O)c1nnc(NC(=O)C(C)C)s1	0%	-6%	-2	0%	-3	-24%
COc1ccc(NC(=O)c2noc3c2CCC3)cc1	-10%	-16%	35*	2%	65*	.
Cc1ccc2nc(-c3ccsc3)c(NC3CCCC3)n2c1	0%	57%	29	.	51*	21%
N/C(=N\OC(=O)c1cc([N+](=O)[O-])ccc1Cl)c1ccccn1	1%	45%	23*	2%	58*	-23%
Cc1ccc(C(=O)COC(=O)CCCC(=O)Nc2cc(C(F)(F)F)ccc2Cl)cc1C	2%	5%	2	0%	-22	?
O=C(NC(=S)Nc1ccc2oc(=O)ccc2c1)c1ccccc1F	0%	33%	25*	-3%	-14	35%
Cc1cc(OCC(=O)N2CCC(C(=O)O)(c3ccccc3)CC2)c2c(C)cc(=O)oc2c1	4%	12%	-2	13%	-5	0%
SMILES	SARS PLP yeast	Pf growth 48h	CHX counter	NS1 function inh	Shiga toxin inh	Pf growth 96h
CCc1ccc(NC(=O)c2cc(S(=O)(=O)N3CCc4ccccc43)cn2C)cc1	-8%	?	5	27%	7	14%
CCNC(=O)/C(C#N)=C/c1c(N2CCN(C)CC2)nc2c(C)cccn2c1=O	-4%	11%	-3	2%	-5	1%
Cc1cc(C)nc(SCC(=O)n2c3c(c4ccccc42)CCCC3)n1	-1%	19%	-5	-4%	13	21%
Cc1c(Cl)cccc1NC(=S)N(Cc1cccnc1)Cc1ccccc1Cl	-15%	?	-2	7%	-12	13%
O=C(CCCCCn1nnc2ccccc2c1=O)Nc1ccccc1F	1%	?	4	5%	29	0%
Cc1snc(SCC(=O)c2ccc(F)cc2)c1C#N	-7%	i	34*	.	105*	300%
O=C(Cc1ccc(Cl)c(Cl)c1)N1CCOCC1	5%	?	8	5%	35*	?
COc1ccc(CNc2nc(NCc3ccc(OC)cc3)n(C(=O)c3ccccc3[N+](=O)[O-])n2)cc1	-5%	?	26*	?	75*	?
CCc1ccc(OCC(=O)N2c3ccccc3CCc3ccccc32)cc1	-55%	9.3µM*	-3	2%	-6	i
Cc1ccc(-c2cc(C(=O)Nc3ccc4c(c3)OCCO4)c3ccccc3n2)cc1	-12%	-91%	55*	24%	125*	23%
CCN1CCN(c2nc3ccccc3nc2C(C#N)C(=O)OCc2ccccc2)CC1 (stereo not given)	-4%	12µM*	-8	-9%	-19	?
Cc1cc(C)nc(N2CCCC(C(=O)NCc3cccs3)C2)n1 (stereo not given)	-1%	5%	-5	-7%	24	?
CC(C)c1ccc(-c2cc(C(=O)NN3CCN(C)CC3)c3ccccc3n2)cc1	-2%	?	35*	-4%	82*	?
CN(Cc1ccccc1)C1CCNCC1	2%	-18%	5	-4%	.	-23%
Cc1ccc(S(=O)(=O)Nc2ccccc2C(=O)Nc2nc(-c3ccc(F)cc3)cs2)cc1	-92%	13µM*	6	-60%	9	?
O=C(CN1CCCC1)Nc1ccc(Cl)cc1C(F)(F)F	-3%	25%	2	.	6	12%
COC(=O)c1c(NC(=O)Cc2ccc(OC)c(S(=O)(=O)N3CCOCC3)c2)sc(C)c1C	0%	13µM*	.	.	.	?
CCc1ccc(C(=O)Cn2ccsc2=N)cc1	-9%	6%	54*	-50%	91*	-18%
COC(=O)C[C@H](NC(=O)Cn1cnc2c(SC)nc(N)nc21)C(=O)OC	2%	.	.	.	.	.
O=C(O)Cn1nc(-c2ccccc2)cc1-c1ccccc1	-1%	13%	12	1%	9	266%
CSc1ccc(-c2sc(Nc3ccccc3)n[n+]2-c2ccc(F)cc2)cc1	-3%	?	-1	3%	8	35%
O=C(CCN1CCc2ccccc2C1)Nc1ccccc1	-4%	?	10	12%	17	7%
COc1ccc(CSc2nc(C)cc(C)c2S(C)(=O)=O)cc1	-1%	103%	5	.	-7	0%
